Each structure is given as a SMILES string. Compounds without any hit were thinned out: in the full panel of roughly 83,000, 20% have a hit.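 Values shown are percent growth following 48 h exposure of cells in 96-well plates to a single concentration of compound; below 10 was considered active.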 Activity calls are given as the source filed them.

Test systems include NCI-H23 lung; NCI-H226 lung; NCI-H322M lung; HOP-62 NSCLC; NCI-H460 lung; NCI-H522 lung; A549/ATCC NSCLC; 786-0 renal; COLO 205 colon; DU-145 prostate; MALME-3M melanoma; MDA-MB-231 breast; RXF 393 renal; SF-268 CNS; SF-295 CNS; SF-539 CNS; UACC-257 melanoma; M14 melanoma; K-562 leukemia.
Common to all, as to assay: NCI-60 one-dose screen, 48 h (100 = growth as untreated, 0 = no growth, -100 = all killed)
Conditions in all cases: 10 µM unless noted

Take `Cc1cc(Cl)cc(Cc2cc(Cl)cc(C)c2O)c1O`: the growth was 0.327% (active) with NCI-H23 lung; 92.3% (inactive) with NCI-H226 lung; 18.1% (inactive) with NCI-H322M lung; 56.8% (inactive) with HOP-62 NSCLC; 6.76% (active) in the assay with NCI-H460 lung; -7.46% (active) in the assay on NCI-H522 lung. Besides, the growth is 29% (inactive) with A549/ATCC NSCLC; 14.9% (inactive) in the assay on 786-0 renal; 101% (inactive) in the assay with COLO 205 colon; 30.5% (inactive) in the assay with DU-145 prostate; -7.41% (active) with MALME-3M melanoma; 1.11% (active) with MDA-MB-231 breast. Besides, the growth in the assay on RXF 393 renal is 56.9% (inactive); in the assay on SF-268 CNS, 15% (inactive); with SF-295 CNS it was 22.6% (inactive); in the assay on SF-539 CNS it was 12.7% (inactive); with UACC-257 melanoma, 8.59% (active); in the assay with M14 melanoma, 14.2% (inactive).

On to `CCOc1ccc2c(c1)c(C)cc(C)[n+]2CC`, for which the growth in the assay with NCI-H23 lung is 43.5% (inactive); in the assay on NCI-H226 lung, 82.8% (inactive); in the assay on NCI-H322M lung, 83.2% (inactive); with HOP-62 NSCLC, 80.7% (inactive); in the assay on NCI-H460 lung, 109% (inactive); in the assay with NCI-H522 lung, 46.1% (inactive). Besides, the growth is 45.4% (inactive) in the assay with A549/ATCC NSCLC; 79.4% (inactive) in the assay on 786-0 renal; 65.5% (inactive) with COLO 205 colon; 47.2% (inactive) in the assay on K-562 leukemia; 101% (inactive) with MALME-3M melanoma; 91.3% (inactive) in the assay with MDA-MB-231 breast. Moreover, the growth in the assay with RXF 393 renal was 96.3% (inactive); in the assay with SF-268 CNS, 95.2% (inactive); with SF-295 CNS it was 54.3% (inactive); in the assay on SF-539 CNS, 88.7% (inactive); in the assay on UACC-257 melanoma, 76% (inactive); with M14 melanoma, 102% (inactive).

`CN1CCN(C(=S)S)CC1`: the growth is 104% (inactive) with NCI-H23 lung; 109% (inactive) in the assay with NCI-H226 lung; 129% (inactive) in the assay on NCI-H322M lung; 108% (inactive) with HOP-62 NSCLC; 116% (inactive) in the assay on NCI-H460 lung; 94.5% (inactive) in the assay on NCI-H522 lung. In addition, the growth is 94% (inactive) in the assay with A549/ATCC NSCLC; 105% (inactive) in the assay with 786-0 renal; 80.9% (inactive) in the assay on COLO 205 colon; 102% (inactive) in the assay on DU-145 prostate; 73.5% (inactive) in the assay on K-562 leukemia; 143% (inactive) with MALME-3M melanoma. The growth in the assay with MDA-MB-231 breast was 106% (inactive); with RXF 393 renal, 130% (inactive); in the assay on SF-268 CNS it was 102% (inactive); with SF-295 CNS, 127% (inactive); in the assay on SF-539 CNS, 104% (inactive); in the assay with UACC-257 melanoma it was 105% (inactive). For the same molecule, in the assay on M14 melanoma, the growth is 105% (inactive).

`Cc1cc2c3ccc(C)[n+](C)c3ccc2n1C`: the growth in the assay with NCI-H23 lung is 23.3% (inactive); in the assay on NCI-H226 lung, 80.9% (inactive); in the assay with NCI-H322M lung it was 99.5% (inactive); in the assay with HOP-62 NSCLC, 33.8% (inactive); in the assay on NCI-H460 lung, 61.7% (inactive); with NCI-H522 lung, 49.7% (inactive). Besides, the growth with A549/ATCC NSCLC was -0.921% (active); with 786-0 renal it was 53.4% (inactive); with COLO 205 colon, 10.7% (inactive); in the assay with DU-145 prostate, 46.7% (inactive); with MALME-3M melanoma it was 46.9% (inactive); with MDA-MB-231 breast, 33.6% (inactive). The growth in the assay with RXF 393 renal is 61.6% (inactive); with SF-268 CNS it was 19% (inactive); with SF-295 CNS, 26.4% (inactive); with SF-539 CNS, 67.5% (inactive); in the assay with UACC-257 melanoma it was 32.2% (inactive); in the assay with M14 melanoma, 92.7% (inactive).

The values are drawn from PubChem BioAssay (NCI).
